# PubChem BioAssay (Tox21)
# “And” between values parts separate entries of the source, which are not always exact repeats. Identical values can stand only once. Records with an inconclusive call do not appear. A call without a number means that no potency is given here. A structure can be active in one record and inactive in another. The source made the active and inactive calls. Unless noted, calls follow the shape of the dose curve; as a rule, active = well fitted curve in the direction sought with a large enough effect in the repeat runs; inconclusive = weak or mixed curves; inactive = no such curve, though single readings can be large; an effect the other way counts as inactive or inconclusive.
# Tests used:
# [1] = A CellTox Green Cytotoxicity Assay to monitor cytotoxicity in HEK293 cells - 32 hour (AID 1224881); also: nearly all actives have a fitted effect of over 40% in size; also: potency is read from the fitted curve at half-maximal effect
# Summary of the method: (§1)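 Cytotoxicity was tracked continuously in HEK293 cells by a DNA-binding dye excluded from viable cells. Compounds were transferred in DMSO 5 h after seeding; fluorescence was recorded at intervals up to 40 h.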
# [2] = A CellTox Green Cytotoxicity Assay to monitor cytotoxicity in HepG2 cells - 0 hour (AID 1224882); also: nearly all actives have a fitted effect of over 35% in size; also: potency is read from the fitted curve at half-maximal effect
# Summary of the method: (§2)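 Real-time, homogeneous cytotoxicity readout: dead-cell DNA staining by CellTox Green in HepG2 monolayers, fluorescence measured at timed intervals up to 40 h of continuous compound exposure.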
# [3] = A CellTox Green Cytotoxicity Assay to monitor cytotoxicity in HepG2 cells - 32 hour (AID 1224883); also: nearly all actives have a fitted effect of over 50% in size; also: potency is read from the fitted curve at half-maximal effect
# Summary of the method: as §2
# [4] = A CellTox Green Cytotoxicity Assay to monitor cytotoxicity in HEK293 cells - 8 hour (AID 1224884); also: nearly all actives have a fitted effect of over 35% in size; also: potency is read from the fitted curve at half-maximal effect
# Summary of the method: as §1
# [5] = qHTS RealTime-Glo MT Cell Viability Assay in HepG2 cells - 16 hour (AID 1224885); also: nearly all actives have a fitted effect of over 50% in size; also: potency is read from the fitted curve at half-maximal effect
# Summary of the method: (§3)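 Cells + NanoLuc/prosubstrate dispensed (600 cells/well) → 5 h at 37 C/5% CO2 → compounds in DMSO transferred → 40 h incubation at 37 C, luminescence read at 0, 8, 16, 24, 32, 40 h.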
# [6] = qHTS RealTime-Glo MT Cell Viability Assay in HEK293 cells - 8 hour (AID 1224887); also: nearly all actives have a fitted effect of over 50% in size; also: potency is read from the fitted curve at half-maximal effect
# Summary of the method: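 Nonlytic bioluminescent viability monitoring. HEK293 at 600 cells/well with reagent; 5 h settle; compound transfer by pintool; plates held at 37 C and read at set time points.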
# [7] = A CellTox Green Cytotoxicity Assay to monitor cytotoxicity in HEK293 cells - 16 hour (AID 1224888); also: nearly all actives have a fitted effect of over 35% in size; also: potency is read from the fitted curve at half-maximal effect
# Summary of the method: as §1
# [8] = qHTS RealTime-Glo MT Cell Viability Assay in HepG2 cells - 0 hour (AID 1224889); also: nearly all actives have a fitted effect of over 50% in size
# Summary of the method: as §3
# [9] = A CellTox Green Cytotoxicity Assay to monitor cytotoxicity in HepG2 cells - 8 hour (AID 1224890); also: nearly all actives have a fitted effect of over 45% in size; also: potency is read from the fitted curve at half-maximal effect
# Summary of the method: as §2
# [10] = qHTS assay to identify small molecule antagonists of the estrogen receptor alpha (ER-alpha) signaling pathway using the BG1 cell line in the presence of 0.1 nM 17-beta-estradiol - cell viability counter screen (AID 1259241); also: nearly all actives have a fitted effect of over 40% in size
# Summary of the method: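 VM7Luc4E2 cells (endogenous ER-alpha, 4×ERE-luciferase), hormone-starved 5 days in charcoal-stripped FBS, were treated with compounds plus 0.1 nM 17beta-estradiol for 22 hr at 37C; viability read in same wells as CellTiter-Fluor live-cell protease fluorescence.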
# [11] = qHTS assay to identify small molecule antagonists of the androgen receptor (AR) signaling pathway using the MDA cell line in the presence of 0.5 nM R1881 - cell viability counter screen (AID 1259242); also: nearly all actives have a fitted effect of over 45% in size
# Summary of the method: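 Cytotoxicity toward MDA-kb2 cells is measured by CellTiter-Fluor live-cell protease fluorescence after 16 hr compound exposure at 37C in the presence of 0.5 nM R1881 stimulator.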
# [12] = target: Estrogen receptor (Homo sapiens) (UniProt P03372); assay: qHTS assay to identify small molecule antagonists of the estrogen receptor alpha (ER-alpha) signaling pathway using the BG1 cell line in the presence of 0.1 nM 17-beta-estradiol (AID 1259244); also: nearly all actives have a fitted effect of over 50% in size; also: potency is read from the fitted curve at half-maximal effect
# Sequence of Estrogen receptor (Homo sapiens) (P03372 whole entry, looked up): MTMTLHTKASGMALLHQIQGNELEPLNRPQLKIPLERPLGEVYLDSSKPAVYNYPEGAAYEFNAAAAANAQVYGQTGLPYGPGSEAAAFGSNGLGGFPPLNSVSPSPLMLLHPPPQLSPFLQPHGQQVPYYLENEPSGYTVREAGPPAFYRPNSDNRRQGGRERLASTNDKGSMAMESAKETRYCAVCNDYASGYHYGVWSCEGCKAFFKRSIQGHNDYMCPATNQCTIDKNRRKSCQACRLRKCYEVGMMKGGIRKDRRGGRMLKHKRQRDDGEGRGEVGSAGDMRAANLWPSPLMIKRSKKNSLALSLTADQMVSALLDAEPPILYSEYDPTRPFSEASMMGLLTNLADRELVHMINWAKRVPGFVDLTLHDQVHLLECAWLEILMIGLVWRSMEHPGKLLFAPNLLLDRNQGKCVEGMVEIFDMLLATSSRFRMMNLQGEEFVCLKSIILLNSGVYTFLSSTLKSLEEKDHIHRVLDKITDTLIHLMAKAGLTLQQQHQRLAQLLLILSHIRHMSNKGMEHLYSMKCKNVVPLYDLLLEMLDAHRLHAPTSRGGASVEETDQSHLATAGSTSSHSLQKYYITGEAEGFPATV
# Summary of the method: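 After 5 days in hormone-depleted medium (charcoal-stripped serum, no phenol red), VM7Luc4E2 cells were seeded, incubated 24 h, then co-treated with compound and 0.1 nM (final) estradiol for 22 h before luminescence detection.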
# [13] = qHTS assay to identify small molecule phospholipidosis (PLD) inducers (AID 1259344; active = well fitted curve in the direction sought with a large enough effect; an effect the other way counts as inactive or inconclusive; also: potency is read from the fitted curve at half-maximal effect)
# Summary of the method: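 Fluorescent phospholipid staining (LipidTOX Red) measured by automated microscopy in fixed HepG2 cells after 24 h treatment; nuclei counterstained with Hoechst 33342; amiodarone as reference inducer.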
# [14] = qHTS assay to identify small molecule HDAC inhibitors (AID 1259364); also: nearly all actives have a fitted effect of over 45% in size; also: potency is read from the fitted curve at half-maximal effect
# Summary of the method: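 Homogeneous cell-based luminescent assay of endogenous class I/II HDAC activity; HCT-116 cells, 2 h compound exposure, 30 min HDAC-Glo development at RT.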
# [15] = qHTS assay to identify small molecule HDAC inhibitors - cell viability counter screen (AID 1259365)
# Summary of the method: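 Wild-type HCT-116 cells were seeded at 1,500 per well, incubated overnight at 37 C, then exposed to compounds in DMSO for 2hr. Viability was read by CellTiter-Glo luminescence after 30min at room temperature.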
# [16] = qHTS assay to identify small molecule agonists of the sonic hedgehog signaling (Shh) pathway - cell viability counter screen (AID 1259366); also: nearly all actives have a fitted effect of over 50% in size; also: potency is read from the fitted curve at half-maximal effect
# Summary of the method: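 NIH/3T3-derived 3T3 Gli1-Luc cells (stable Gli1-responsive firefly luciferase reporter) were seeded, rested 4 hr at 37 C/5% CO2, then exposed to compounds in DMSO for 24 hr; viability was read by CellTiter-Fluor fluorescence in the same wells.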
# [17] = qHTS assay to identify small molecule antagonists of the sonic hedgehog signaling (Shh) pathway - cell viability counter screen (AID 1259367); also: nearly all actives have a fitted effect of over 55% in size; also: potency is read from the fitted curve at half-maximal effect
# Summary of the method: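 Using CellTiter-Fluor, viability of Gli1-Luc reporter 3T3 cells is read by fluorescence in the wells used for the Shh luciferase assay. Treatment lasts 23 hr with conditioned medium, then reagent 1 hr at 37C.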
# [18] = qHTS assay to identify small molecule agonists of the sonic hedgehog signaling (Shh) pathway (AID 1259368; calls by dose curve; also: nearly all actives have a fitted effect of over 15% in size; also: potency is read from the fitted curve at half-maximal effect)
# Summary of the method: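 Steps: seed 3T3 Gli1-Luc cells, incubate 4 hr at 37 C, pin-transfer compounds in DMSO alongside a positive control, incubate 24 hr, add luciferase detection reagent, wait 30 min at room temperature, read luminescence.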
# [19] = qHTS RealTime-Glo MT Cell Viability Assay in HEK293 cells - 24 hour (AID 1224886); also: nearly all actives have a fitted effect of over 50% in size; also: potency is read from the fitted curve at half-maximal effect
# Summary of the method: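 Tox21 10K qHTS, HEK293, 600 cells/well, RealTime-Glo reagent co-dispensed with cells; 5 h preincubation, compound by pintool, 37 C, luminescence at 0–40 h.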
# [20] = target: Androgen receptor (Homo sapiens) (UniProt P10275); assay: qHTS assay to identify small molecule antagonists of the androgen receptor (AR) signaling pathway using the MDA cell line in the presence of 0.5 nM R1881 (AID 1259243); also: nearly all actives have a fitted effect of over 50% in size
# Sequence of Androgen receptor (Homo sapiens) (P10275 whole entry, looked up): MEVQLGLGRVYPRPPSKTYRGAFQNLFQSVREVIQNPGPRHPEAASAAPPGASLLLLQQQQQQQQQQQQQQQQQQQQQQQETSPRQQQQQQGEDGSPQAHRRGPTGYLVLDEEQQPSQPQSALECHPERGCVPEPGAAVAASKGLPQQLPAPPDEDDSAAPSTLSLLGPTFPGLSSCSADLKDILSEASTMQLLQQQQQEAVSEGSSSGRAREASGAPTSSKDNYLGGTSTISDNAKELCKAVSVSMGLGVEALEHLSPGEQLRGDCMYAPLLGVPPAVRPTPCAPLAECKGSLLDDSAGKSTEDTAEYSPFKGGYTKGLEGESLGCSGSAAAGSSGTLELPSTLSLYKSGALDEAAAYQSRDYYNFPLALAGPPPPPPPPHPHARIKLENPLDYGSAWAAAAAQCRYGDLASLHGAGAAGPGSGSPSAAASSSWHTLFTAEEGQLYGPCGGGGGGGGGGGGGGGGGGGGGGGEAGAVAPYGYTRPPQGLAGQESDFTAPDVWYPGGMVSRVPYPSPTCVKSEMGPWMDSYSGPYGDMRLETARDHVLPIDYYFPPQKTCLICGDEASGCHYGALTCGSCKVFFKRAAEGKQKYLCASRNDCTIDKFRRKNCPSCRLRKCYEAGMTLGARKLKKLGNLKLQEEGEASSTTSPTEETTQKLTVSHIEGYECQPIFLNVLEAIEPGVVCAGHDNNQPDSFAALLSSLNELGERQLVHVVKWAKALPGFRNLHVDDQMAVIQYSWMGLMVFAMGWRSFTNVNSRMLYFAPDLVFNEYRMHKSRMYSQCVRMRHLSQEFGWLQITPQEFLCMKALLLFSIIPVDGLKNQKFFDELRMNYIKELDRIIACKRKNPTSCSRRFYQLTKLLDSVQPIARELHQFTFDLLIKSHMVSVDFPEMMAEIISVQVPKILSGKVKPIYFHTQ
# Summary of the method: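 Steps: seed MDA-kb2 cells, incubate 5 hr at 37C; pin-transfer compounds in DMSO; add R1881 to 0.5 nM final; incubate 16 hr; add ONE-Glo, wait 30 min at room temperature; read luminescence.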
compound,measurement,setting,value
CCCCC(CC)COC(=O)c1ccc(N(C)C)cc1 (centres undefined),Potency,[1],inactive
same,Potency,[2],inactive
same,Potency,[3],inactive
same,Potency,[4],inactive
same,Potency,[5],inactive
same,Potency,[6],inactive
same,Potency,[7],inactive
same,Potency,[8],inactive
same,Potency,[9],inactive
same,Potency,[10],inactive
same,Potency,[11],inactive
same,Potency,[12],inactive
same,Potency,[13],inactive
same,Potency,[14],inactive
same,outcome,[15],inactive
same,Potency,[16],inactive
same,Potency,[17],inactive
same,Potency,[18],inactive
Cc1cc2nc3c(=O)[nH]c(=O)nc-3n(C[C@H](O)[C@H](O)[C@H](O)CO)c2cc1C,Potency,[1],48.5 µM (active) and 45.5 µM (active) and 11.7 µM (active)
same,Potency,[2],43.2 µM (active) and 40.5 µM (active) and 11.7 µM (active)
same,Potency,[3],43.2 µM (active) and 40.5 µM (active) and 11.7 µM (active)
same,Potency,[4],43.2 µM (active) and 40.5 µM (active) and 11.7 µM (active)
same,Potency,[5],inactive
same,Potency,[19],inactive
same,Potency,[6],inactive
same,Potency,[7],43.2 µM (active) and 40.5 µM (active) and 11.7 µM (active)
same,Potency,[9],43.2 µM (active) and 40.5 µM (active) and 11.7 µM (active)
same,Potency,[13],inactive
same,Potency,[14],inactive
same,outcome,[15],inactive
same,Potency,[18],inactive
OC1CCCCCCCCCCC1,Potency,[1],inactive and 43.6 µM (active)
same,Potency,[2],inactive and 27.5 µM (active)
same,Potency,[3],44.1 µM (active) and 43.6 µM (active)
same,Potency,[4],inactive and 43.6 µM (active)
same,Potency,[5],inactive
same,Potency,[19],inactive
same,Potency,[6],inactive
same,Potency,[8],inactive
same,Potency,[9],43.6 µM (active)
same,Potency,[10],inactive
same,Potency,[11],inactive
same,Potency,[12],inactive
same,Potency,[14],inactive
same,outcome,[15],inactive
same,Potency,[16],inactive
same,Potency,[17],inactive
same,Potency,[18],inactive
COC(C)COC(C)COC(C)CO (centres undefined),Potency,[1],inactive
same,Potency,[2],inactive
same,Potency,[3],inactive
same,Potency,[4],inactive
same,Potency,[5],inactive
same,Potency,[6],inactive
same,Potency,[7],inactive
same,Potency,[8],inactive
same,Potency,[9],inactive
same,Potency,[10],inactive
same,Potency,[11],inactive
same,Potency,[20],inactive
same,Potency,[12],inactive
same,Potency,[14],inactive
same,outcome,[15],inactive
same,Potency,[16],inactive
same,Potency,[17],inactive
same,Potency,[18],inactive
Nc1ccccc1N,Potency,[1],50.1 µM (active)
same,Potency,[2],50.1 µM (active) and inactive
same,Potency,[3],50.1 µM (active)
same,Potency,[4],50.1 µM (active)
same,Potency,[5],inactive
same,Potency,[19],inactive
same,Potency,[7],50.1 µM (active)
same,Potency,[8],inactive
same,Potency,[9],56.2 µM (active)
same,Potency,[10],inactive
same,Potency,[11],inactive
same,Potency,[12],inactive and 54.5 µM (active)
same,Potency,[13],inactive
same,Potency,[14],19.8 µM (active)
same,outcome,[15],inactive
same,Potency,[17],inactive
same,Potency,[18],788 nM (active) and 13.7 µM (active)
COc1ccc(OC)c(C(O)CNC(=O)CN)c1 (centres undefined),Potency,[1],inactive
same,Potency,[2],inactive
same,Potency,[3],inactive
same,Potency,[4],inactive
same,Potency,[5],inactive
same,Potency,[6],inactive
same,Potency,[7],inactive
same,Potency,[8],inactive
same,Potency,[9],inactive
same,Potency,[10],inactive
same,Potency,[11],inactive
same,Potency,[12],inactive
same,Potency,[13],inactive
same,Potency,[14],inactive
same,outcome,[15],inactive
same,Potency,[16],inactive
same,Potency,[17],inactive
same,Potency,[18],inactive
Cc1ncc[nH]1,Potency,[1],inactive
same,Potency,[2],inactive
same,Potency,[3],inactive
same,Potency,[4],inactive
same,Potency,[5],inactive
same,Potency,[19],inactive
same,Potency,[6],inactive
same,Potency,[7],inactive
same,Potency,[9],inactive
same,Potency,[10],inactive
same,Potency,[11],inactive
same,Potency,[13],inactive
same,Potency,[14],inactive
same,outcome,[15],inactive
same,Potency,[16],inactive
same,Potency,[17],inactive
same,Potency,[18],inactive
CC(C)Oc1ccc2c(=O)c(-c3ccccc3)coc2c1,Potency,[1],inactive
same,Potency,[2],inactive
same,Potency,[3],inactive
same,Potency,[4],inactive
same,Potency,[5],inactive
same,Potency,[19],12 µM (active)
same,Potency,[7],inactive
same,Potency,[8],inactive
same,Potency,[9],inactive
same,Potency,[10],inactive
same,Potency,[11],inactive
same,Potency,[13],inactive
same,Potency,[14],2.37 µM (active)
same,outcome,[15],inactive
same,Potency,[16],inactive
same,Potency,[17],inactive
c1ccc2sc(SSN3CCOCC3)nc2c1,Potency,[1],38.8 µM (active) and 54.9 µM (active)
same,Potency,[2],inactive
same,Potency,[3],54.8 µM (active) and 54.9 µM (active)
same,Potency,[4],inactive
same,Potency,[5],54.9 µM (active)
same,Potency,[19],38.8 µM (active) and 49 µM (active)
same,Potency,[6],48.9 µM (active)
same,Potency,[7],inactive
same,Potency,[9],inactive
same,Potency,[10],inactive
same,Potency,[11],inactive
same,Potency,[12],inactive
same,Potency,[14],inactive
same,outcome,[15],inactive
same,Potency,[16],48.5 µM (active)
same,Potency,[17],54.4 µM (active)
same,Potency,[18],inactive
CCCCc1oc2ccccc2c1C(=O)c1cc(I)c(OCCN(CC)CC)c(I)c1,Potency,[1],44 µM (active)
same,Potency,[2],inactive
same,Potency,[3],34.9 µM (active) and 26.8 µM (active)
same,Potency,[4],inactive
same,Potency,[5],39.2 µM (active)
same,Potency,[19],34.9 µM (active) and 23.9 µM (active)
same,Potency,[10],inactive
same,Potency,[12],inactive
same,PLD induction,[13],-0.301% [at 7.66 µM] (inactive)
same,Potency,[13],10 µM (active)
same,Potency,[14],inactive
same,outcome,[15],inactive
same,Potency,[16],43.6 µM (active)
same,Potency,[17],inactive
same,Potency,[18],inactive
CCCCCCCCCCCO,Potency,[1],inactive
same,Potency,[2],inactive
same,Potency,[3],inactive
same,Potency,[4],inactive
same,Potency,[5],inactive
same,Potency,[19],inactive
same,Potency,[6],inactive
same,Potency,[7],inactive
same,Potency,[9],inactive
same,Potency,[10],inactive
same,Potency,[11],inactive
same,Potency,[12],inactive
same,Potency,[14],inactive
same,outcome,[15],inactive
same,Potency,[16],inactive
same,Potency,[17],inactive
same,Potency,[18],inactive
Cc1ccc2c(n1)Oc1ccc(C(C)C(=O)OCC(=O)N(C)C)cc1C2 (centres undefined),Potency,[1],inactive
same,Potency,[2],inactive
same,Potency,[3],inactive
same,Potency,[4],inactive
same,Potency,[5],inactive
same,Potency,[6],inactive
same,Potency,[7],inactive
same,Potency,[8],inactive
same,Potency,[9],inactive
same,Potency,[10],inactive
same,Potency,[11],inactive
same,Potency,[20],inactive
same,Potency,[12],inactive
same,Potency,[13],inactive
same,Potency,[14],11.9 µM (active) and 9.44 µM (active)
same,outcome,[15],inactive
same,Potency,[16],inactive
same,Potency,[17],inactive
same,Potency,[18],inactive
Oc1ccc(O)cc1,Potency,[1],inactive
same,Potency,[2],inactive
same,Potency,[3],inactive
same,Potency,[4],inactive
same,Potency,[5],inactive
same,Potency,[6],inactive
same,Potency,[7],inactive
same,Potency,[9],inactive
same,Potency,[10],inactive
same,Potency,[11],inactive
same,Potency,[12],inactive
same,Potency,[13],inactive
same,Potency,[14],inactive
same,outcome,[15],inactive
same,Potency,[16],10.8 µM (active) and 24.3 µM (active) and 26.6 µM (active)
same,Potency,[17],30.5 µM (active) and 54.5 µM (active)
same,Potency,[18],inactive
